# Assay results taken from the supplement of paper PMC10127200.
# Where a name gives a salt, the structure may show the parent alone.
# Legend:
# Assay in all cases: Euclidean distance of Cell Painting phenotypic profile (signed KS, 77 features) to DMSO centroid (dimensionless distance); 5 or 10 uM (library dependent); higher = stronger phenotypic change vs DMSO (phenoactivity)
# Conditions in all cases: 48 h
# 786-O = tested on: 786-O
# In short: (§1)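 Five cancer lines and a healthy fibroblast line received library compounds at 10 or 5 uM (library-dependent, 0.1% DMSO final) for 48 h. Stained cells were imaged confocally at 20X (9 fields/well). Harmony extracted 77 features, each scored as a signed Kolmogorov-Smirnov statistic against same-plate vehicle wells. Profiles were plate-position corrected, correlation-weighted and replicate-averaged at the top dose. Phenoactivity is the Euclidean distance from each profile to the median vehicle profile.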
# A549 = tested on: A549
# In short: as §1
# DU145 = tested on: DU145
# In short: as §1
# FB = tested on: FB
# In short: as §1
# HEPG2 = tested on: HEPG2
# In short: as §1
# OVCAR4 = tested on: OVCAR4
# In short: as §1
SMILES,Euclidean distance (786-O),Euclidean distance (A549),Euclidean distance (DU145),Euclidean distance (FB),Euclidean distance (HEPG2),Euclidean distance (OVCAR4)
CC(C)NCC(O)COc1cccc2[nH]ccc12 (stereo not given) [Pindolol],0.941,0.858,0.721,1.06,0.588,0.895
OC[C@H]1O[C@H](O[C@H]2O[C@H](CO)[C@@H](O)[C@H](O)[C@H]2O)[C@H](O)[C@@H](O)[C@@H]1O [D-(+)-Trehalose dihydrate],0.894,1.33,1.15,1.04,0.672,1.09
CC1Cc2ccccc2N1NC(=O)c1ccc(Cl)c(S(N)(=O)=O)c1 (stereo not given) [Indapamide],0.856,0.679,1.26,0.772,1.91,1.41
CSc1nc2cc(Cl)c(Oc3cccc(Cl)c3Cl)cc2[nH]1 [Triclabendazole],1.55,0.638,1.65,1.07,1.43,0.772
C/C=C1/[C@H](O[C@@H]2O[C@H](CO)[C@@H](O)[C@H](O)[C@H]2O)OC=C(C(=O)OC)[C@H]1CC(=O)OCCc1ccc(O)c(O)c1 [Oleuropein],0.802,0.844,0.63,0.971,0.64,1.46
CNC(=O)c1nn(C)c2c1C(C)(C)Cc1cnc(Nc3ccc(N4CCN(C)CC4)cc3)nc1-2,2.4,3.03,2.9,3.36,2.65,2.9
CCN(CC)CCNC(=O)c1c(C)[nH]c(/C=C2\C(=O)Nc3ccc(F)cc32)c1C [Sunitinib],3.58,3.66,2.98,4.34,3.3,2.86
COc1cc(F)c(C(C)C)cc1-c1ccc(C(F)(F)F)cc1CN1C(=O)O[C@H](c2cc(C(F)(F)F)cc(C(F)(F)F)c2)[C@@H]1C [Anacetrapib (MK-0859)],0.703,0.903,1.12,0.869,1.84,0.709
CN1C2CCCC1CC(NC(=O)c1nn(C)c3ccccc13)C2 (stereo not given) [Granisetron],1.06,0.852,0.646,1.23,1,2.06
O=C1OC(OC(=O)c2cccnc2Nc2cccc(C(F)(F)F)c2)c2ccccc21 (stereo not given) [Talniflumate],0.81,0.859,0.922,0.783,0.818,1
CC1(C)Cc2c(-c3ccccc3)c(-c3ccc(Cl)cc3)c(CC(=O)O)n2C1 [Licofelone],0.977,1.12,1.32,1.22,0.815,1.41
COc1ccc(/C=C\c2cc(OC)c(OC)c(OC)c2)cc1O [Combretastatin A4],3.46,3.33,3.91,2.81,4.14,2.83
CC1(C)S[C@@H]2[C@H](NC(=O)[C@H](N)c3ccccc3)C(=O)N2[C@H]1C(=O)O [Ampicillin Trihydrate],1.3,1.2,0.921,0.762,0.667,1.53
Cc1cc(C(C)(C)C)c(O)c(C(C)(C)C)c1 [Butylated hydroxytoluene],0.873,0.945,0.885,0.657,1.03,0.752
CC(=O)OCC(CCn1cnc2cnc(N)nc21)COC(C)=O [Famciclovir],1,0.742,0.892,0.846,0.598,1.57
C[C@]12CC[C@@H]3c4ccc(O)cc4CC[C@H]3[C@@H]1CC[C@@H]2O [Estradiol],1.17,0.515,2.36,1.1,0.515,1.04
NC[C@@H]1O[C@H](O[C@H]2[C@@H](O)[C@H](O[C@@H]3[C@@H](O)[C@H](N)C[C@H](N)[C@H]3O[C@H]3O[C@H](CO)[C@@H](O)[C@H](O)[C@H]3N)O[C@@H]2CO)[C@H](N)[C@@H](O)[C@@H]1O [Paromomycin Sulfate],1.05,1.06,0.88,1.2,0.817,1
CCS(=O)(=O)N1CC(CC#N)(n2cc(-c3ncnc4[nH]ccc34)cn2)C1 [Baricitinib phosphate],1.75,0.985,1.99,1.55,0.776,0.981
NS(=O)(=O)c1cc2c(cc1Cl)NC(C1CC3C=CC1C3)NS2(=O)=O (stereo not given) [Cyclothiazide],1.37,0.917,0.711,1.07,0.641,2.44
CCCCNc1ncc(-c2ccc(CN3CCOCC3)cn2)c(NC2CCC(O)CC2)n1 (stereo not given),0.709,1.2,0.694,1.26,0.659,0.882
CC(C)(CO)c1cc2cc(NC(=O)C3(c4ccc5c(c4)OC(F)(F)O5)CC3)c(F)cc2n1C[C@@H](O)CO,1.47,1.89,1.24,2.93,0.904,2.17
CCN1CC(CCN2CCOCC2)C(c2ccccc2)(c2ccccc2)C1=O (stereo not given) [Doxapram HCl],0.672,0.512,0.481,0.699,0.498,0.962
O=C1c2ccc(Nc3ccc(F)cc3F)cc2CCc2ccc(OC[C@H](O)CO)cc21 [Skepinone-L],1.06,1.85,1.78,2.05,0.828,1.31
CCN(CCCCOC(=O)c1ccc(OC)c(OC)c1)C(C)Cc1ccc(OC)cc1 (stereo not given) [Mebeverine Hydrochloride],0.875,1.21,1.06,1.29,0.855,1.91
O=C(O)CCn1c2c(c3ccccc31)C[C@H](NS(=O)(=O)c1ccc(F)cc1)CC2 [Ramatroban],0.593,0.487,0.969,0.538,1.42,0.778
